Only some compounds are listed: those with a hit (about 17% of all), similar ones and a draw of the others.
HepG2 tox = counter-screen for TGF-b inhibitors: cytotoxicity in HepG2 cells; HepG2 CAGA-GFP viability, ATP luminescence, 18 h; Potency, µM (highest dose often 46.1 µM), for inactives: at the highest dose activity change, negative = cytotoxicity, hits mostly cytotoxic; hit rate 0.76% among 410,000
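HepG2 CAGA-GFP cells (1000/well, DMEM with 1% FBS) received compound, then TGF-beta at 500 pg/mL final, and were incubated 18 hours at 37 degrees C. Viability was read by CellTiter-Glo luminescence. Media-only wells were set as complete cell-killing and DMSO as no toxicity.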
DT40 TDP1 no CPT = qHTS for Inhibitors of human tyrosyl-DNA phosphodiesterase 1 (TDP1): qHTS in cells in absence of CPT; Potency, µM (doses to about 46.2 µM), inactives show top-dose activity change, negative = growth inhibition, most hits filed as inhibitors; hit rate 15% among 420,000; DT40 Tdp1-/- hTDP1 cells, no CPT, ATP luminescence, 48 h; note: % is set by controls: 0 for no effect and ±100 for the full control effect; nearly all actives have a fitted effect of over 55% in size
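A cellular qHTS used chicken DT40 cells lacking endogenous Tdp1 but carrying stably transfected human TDP1. Compounds were applied without camptothecin, and cell growth kinetics were judged by ATP-dependent luminescence after ≥48 hr.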
ATXN viability = reduces viability in counter-screen for ATXN expression inhibitors; S2 cells (HEK-293 line with an ATXN2-luciferase reporter) viability, CellTiter-Fluor protease fluorescence, 24 h; hit rate 0.49% among 400,000; Potency, µM (top dose mostly 56.7 µM), usual class: cytotoxic; AID 651635; note: nearly all actives have a fitted effect of over 40% in size
TGFb inhibitor = inhibitors of TGF-b signaling. HepG2 CAGA-GFP TGF-b/SMAD3 reporter, GFP fluorescence, 18 h; TGF-beta stimulated, 500 pg/mL final. Potency, µM (titrated, usually from 46.1 µM), for inactives: top-dose activity, negative = inhibition, hits mostly inhibitors. AID 588855. hit rate 1.2% among 410,000; note: % is set by controls: 0 for no effect and ±100 for the full control effect; nearly all actives have a fitted effect of over 65% in size
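Per well, imaged GFP fluorescence of HEPG2 CAGA-GFP cells gives the signal; cells get compound, then TGF-beta (500 pg/mL final), 18 h at 37 degrees C; %Activity versus -TGF-beta and +DMSO controls.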
TDP1 cell CPT = growth inhibition of DT40 Tdp1-/-;hTDP1 cells with camptothecin (screen for TDP1 inhibitors) | chicken DT40 Tdp1-/-;hTDP1 cells + 20 nM CPT, ATP luminescence, 48 h | Potency, µM (series often up to 46.2 µM), inactives show top-dose activity change, negative = growth inhibition, most hits filed as inhibitors | hit rate 12% among 420,000 | AID 686979; note: % is set by controls: 0 for no effect and ±100 for the full control effect; nearly all actives have a fitted effect of over 55% in size
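Chicken DT40 Tdp1-/- cells complemented with human TDP1, 400 cells/well, exposed to compounds plus 20 nM camptothecin for at least 48 h at 37 C; viability read as ATP content by CellTiter-Glo luminescence.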
ATXN2 expr inh = reduces ATXN2 reporter expression in HEK-293 cells; HEK-293 ATXN2-luciferase reporter, luminescence, 24 h; Potency, µM (series often up to 57 µM), without a hit: at the top dose activity change, negative = inhibition, hits mostly inhibitors; hit rate 0.72% among 360,000; note: % is set by controls: 0 for no effect and ±100 for the full control effect; nearly all actives have a fitted effect of over 55% in size
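qHTS (up to 57 uM final) was run with 24 h compound exposure of reporter cells at 37 °C. Each well was multiplexed: SteadyGlo luminescence measured ATXN2-luciferase expression after a fluorogenic Gly-Phe-AFC viability readout (25 uM final).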
* marks the source's active call; other numbers are inactive results. Calls come from the whole dose curve; as a rule, active = well fitted curve in the direction sought with a large enough effect; inconclusive = small, poorly fitted or top-dose-only effect, or another doubt; inactive = no such curve, though single readings can be large; an effect the other way counts as inactive or inconclusive. Potency is the fitted concentration of half-maximal effect.

COc1ccc(-n2nc(C(=O)NCC(=O)NCCCN3CCOCC3)c3ccccc3c2=O)cc1OC was read as HepG2 tox 2.1%, DT40 TDP1 no CPT -6.4%, ATXN viability inactive, TGFb inhibitor 0.0%, TDP1 cell CPT 0.2% and ATXN2 expr inh 8.3%.
O=C(CSc1nnc(-c2ccc(Cl)cc2Cl)n1C1CCCCC1)N1CCCC1 was read as HepG2 tox -13.2%, DT40 TDP1 no CPT 20.6µM*, ATXN viability inactive, TGFb inhibitor 9.8%, TDP1 cell CPT 23.1µM* and ATXN2 expr inh -7.8%.
COCCNC(=O)CN(c1cc(C(F)(F)F)ccc1Cl)S(C)(=O)=O was read as HepG2 tox 4.2%, DT40 TDP1 no CPT -0.8%, ATXN viability inactive, TGFb inhibitor -7.0%, TDP1 cell CPT -7.1% and ATXN2 expr inh -6.3%.
Screening CC(C)C[C@H]1CNC(=S)N1CC1CCCN1C[C@H](CC(C)C)N1C[C@H](CC(C)C)N(CC2CCCCCC2)C1=S (stereo partly specified) returned HepG2 tox -12.3%, DT40 TDP1 no CPT 16.4µM*, ATXN viability inactive, TGFb inhibitor -30.2%, TDP1 cell CPT 18.4µM* and ATXN2 expr inh 2.3%.
`CC(C)(C)C(=O)N1CCC2CC1c1cc(-c3ccc4c(c3)OCO4)ccc12` (stereo unspecified) gave HepG2 tox -25.2%, DT40 TDP1 no CPT 23.1µM*, ATXN viability inactive, TGFb inhibitor inconclusive, TDP1 cell CPT inconclusive and ATXN2 expr inh -23.7%.
COc1ccc(-c2c(C(=O)c3ccc(Br)cc3)[nH]c(N)c2C(=O)c2ccccc2)cc1OC was read as DT40 TDP1 no CPT 20.6µM*, ATXN viability inactive, TDP1 cell CPT inconclusive and ATXN2 expr inh -15.9%.
Screening CCOC(=O)Cc1csc(SCC(=O)N2CCN(c3ccccc3)CC2)n1 returned HepG2 tox 2.5%, DT40 TDP1 no CPT -28.2%, ATXN viability inactive, TGFb inhibitor 1.1%, TDP1 cell CPT -19.9% and ATXN2 expr inh 1.4%.
Screening COc1cccc(NC(=O)Cn2c(=O)n(Cc3ccco3)c(=O)c3cc(OC)c(OC)cc32)c1 returned HepG2 tox -9.5%, DT40 TDP1 no CPT -6.2%, ATXN viability inactive, TGFb inhibitor inconclusive, TDP1 cell CPT -13.6% and ATXN2 expr inh -20.4%.
`CCCCn1cnc2cc(C)c(C)cc21` gave HepG2 tox 0.4%, DT40 TDP1 no CPT inconclusive, ATXN viability inactive, TGFb inhibitor 4.4%, TDP1 cell CPT -18.5% and ATXN2 expr inh -15.6%.
Screening c1ccc(C(c2ccccc2)N2CC3(CCNCC3)C2)cc1 returned DT40 TDP1 no CPT 14.6µM* and TDP1 cell CPT 20.6µM*.
For O=c1c2sccc2n(Cc2cc(=O)n3ccccc3n2)c(=O)n1-c1cccc(C(F)(F)F)c1 the results were HepG2 tox 1.3%, DT40 TDP1 no CPT -8.5%, TGFb inhibitor -4.7% and TDP1 cell CPT -4.5%.
CNC(=S)N/N=C/c1ccc(C(C)C)cc1 was read as HepG2 tox -65.3%, DT40 TDP1 no CPT 7.31µM*, ATXN viability inactive, TGFb inhibitor 0.0%, TDP1 cell CPT 13µM* and ATXN2 expr inh 51.7%.
`COc1ccc(-n2c(-c3ccccc3)c[n+]3c2CCC3)cc1` gave HepG2 tox -2.3%, DT40 TDP1 no CPT 2.31µM*, ATXN viability inconclusive, TGFb inhibitor 4.6%, TDP1 cell CPT 2.06µM* and ATXN2 expr inh inconclusive.
For Cc1cccc(NC2CNC(=O)NC2=O)c1 (stereo unspecified) the results were HepG2 tox 9.1%, DT40 TDP1 no CPT -14.2%, ATXN viability inactive, TGFb inhibitor 21.6%, TDP1 cell CPT 1.4% and ATXN2 expr inh 7.0%.
Cc1cccc(C(=O)Nc2nnc(SCc3cc(=O)n4cccc(C)c4n3)s2)c1 was read as HepG2 tox -18.3%, DT40 TDP1 no CPT 1.7%, TGFb inhibitor -15.9% and TDP1 cell CPT 5.9%.
For CCOc1cc(Br)c(C=O)cc1OCC the results were HepG2 tox 2.7%, DT40 TDP1 no CPT 6.51µM*, ATXN viability inconclusive, TGFb inhibitor -20.7%, TDP1 cell CPT 5.17µM* and ATXN2 expr inh -26.5%.
For Cc1ccc(CNCC(O)(c2ccccc2)c2ccc(F)cc2)cc1 (stereo unspecified) the results were HepG2 tox -34.7%, DT40 TDP1 no CPT 20.6µM*, ATXN viability inconclusive, TGFb inhibitor 2.6%, TDP1 cell CPT inconclusive and ATXN2 expr inh -15.1%.
CCOc1cc(C2C(C(=O)OC)=C(C)NC3=C2C(=O)c2ccccc23)c(Br)cc1OC (stereo unspecified) was read as HepG2 tox -36.7%, DT40 TDP1 no CPT inconclusive, ATXN viability inactive, TGFb inhibitor -5.2%, TDP1 cell CPT -30.0% and ATXN2 expr inh -11.2%.
For CCN1C(=O)[C@H]2[C@@H](c3ccc(-c4cccc(Cl)c4)c(OC)c3)N3CCCC[C@@]3(C(=O)OC)[C@H]2C1=O the results were HepG2 tox -15.5%, DT40 TDP1 no CPT 23.1µM*, ATXN viability inactive, TGFb inhibitor inconclusive, TDP1 cell CPT inconclusive and ATXN2 expr inh -24.9%.
O=S(=O)([O-])CCC[N+]1(CC#Cc2ccccc2)CCCCC1 was read as HepG2 tox 6.0%, DT40 TDP1 no CPT 14.6µM*, ATXN viability inactive, TGFb inhibitor -2.0% and TDP1 cell CPT 16.4µM*.
`COCCNC(=O)C(=O)NCC1OCCN1S(=O)(=O)c1cc(F)ccc1F` (stereo unspecified) gave HepG2 tox 11.1%, DT40 TDP1 no CPT 1.5%, ATXN viability inactive, TGFb inhibitor 5.4%, TDP1 cell CPT 4.2% and ATXN2 expr inh -5.8%.
For COc1cccc(CNC(=O)c2c(OC)cc(=O)n3c2CCN(C(=O)C2CC24CCCCC4)CC3)c1 (stereo unspecified) the results were DT40 TDP1 no CPT -15.1%, ATXN viability inactive and TDP1 cell CPT -0.5%.

Screening results from PubChem BioAssay.
